Results taken from PubChem BioAssay AID1159580 (chemical genetic matrix, 2015).
Among all 5,500 compounds or so, about 2,000 (36%) were called active. Roughly 18% stayed inconclusive and do not appear here. Cut-off read from the data, not from the text of the source: active = normalized growth mostly below about 0.91 (no sharp cut-off); inconclusive = no clear call, values can overlap the other calls; inactive = mostly above about 0.92. This is one part of the list.

Assay: chemical genetic growth profiling, strain panel (AID 1159580);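 note: tested at 20 µM; growth read once vehicle control cultures reached saturation at 30 °C; 1 = growth at the plate median or of vehicle wells; lower values mean less growth of the strain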
Settings: growth OD

Measured: normalized growth

CNC[C@H](O)c1cccc(O)c1
inactive: S. cerevisiae deletion strains, locus YKL009W, strain mrt4, hits give low values 1 | S. cerevisiae deletion strains, locus YKL068W, hits give low values 1.01 | S. cerevisiae deletion strains, locus YKL085W, strain MDH1 (second series), hits give low values 1.01 | S. cerevisiae deletion strains, locus YKL085W, strain MDH1, hits give low values 1.01 | S. cerevisiae deletion strains, locus YKL160W, strain elf1, hits give low values 0.963 | S. cerevisiae deletion strains, locus YKL190W, strain CNB1, hits give low values 1 | S. cerevisiae deletion strains, locus YKR001C, strain vps1, hits give low values 1.02 | S. cerevisiae deletion strains, locus YKR026C, strain gcn3, hits give low values 0.99 | S. cerevisiae deletion strains, locus YKR091W, strain srl3, hits give low values 0.962 | S. cerevisiae deletion strains, locus YLL001W, strain dnm1, hits give low values 0.962 | S. cerevisiae deletion strains, locus YLL026W, hits give low values 0.977 | S. cerevisiae deletion strains, locus YLL041C, strain sdh2, hits give low values 0.985 | S. cerevisiae deletion strains, locus YLR027C, strain aat2, hits give low values 0.974 | S. cerevisiae deletion strains, locus YLR039C, strain RIC1, hits give low values 1.03 | S. cerevisiae deletion strains, locus YLR058C, strain SHM2, hits give low values 1.01 | S. cerevisiae deletion strains, locus YLR102C, strain apc9, hits give low values 1.01 | S. cerevisiae deletion strains, locus YLR113W, strain HOG1, hits give low values 1 | S. cerevisiae deletion strains, locus YLR221C, strain rsa3, hits give low values 0.987 | S. cerevisiae deletion strains, locus YLR258W, strain gsy2, hits give low values 0.986 | S. cerevisiae deletion strains, locus YLR262C, strain YPT6 (second series), hits give low values 0.969 | S. cerevisiae deletion strains, locus YLR262C, strain YPT6, hits give low values 1.03 | S. cerevisiae deletion strains, locus YLR268W, strain sec22, hits give low values 1.02 | S. cerevisiae deletion strains, locus YLR320W, strain mms22, hits give low values 0.964 | S. cerevisiae deletion strains, locus YLR330W, strain CHS5, hits give low values 1.01 | S. cerevisiae deletion strains, locus YLR342W, strain FKS1 (second series), hits give low values 0.994 | S. cerevisiae deletion strains, locus YLR342W, strain FKS1, hits give low values 0.963 | S. cerevisiae deletion strains, locus YLR357W, strain rsc2, hits give low values 0.906 | S. cerevisiae deletion strains, locus YLR370C, strain arc18, hits give low values 0.991 | S. cerevisiae deletion strains, locus YLR371W, strain rom2, hits give low values 1.01 | S. cerevisiae deletion strains, locus YLR384C, strain iki3, hits give low values 0.979 | S. cerevisiae deletion strains, locus YLR418C, strain cdc73, hits give low values 1.02 | S. cerevisiae deletion strains, locus YML016C, strain PPZ1, hits give low values 1.01 | S. cerevisiae deletion strains, locus YML032C, strain rad52, hits give low values 1.02 | S. cerevisiae deletion strains, locus YML120C, strain ndi1, hits give low values 0.979 | S. cerevisiae deletion strains, locus YML124C, strain tub3, hits give low values 1.02 | S. cerevisiae deletion strains, locus YMR058W, strain fet3, hits give low values 0.971 | S. cerevisiae deletion strains, locus YMR078C, strain ctf18, hits give low values 1.01 | S. cerevisiae deletion strains, locus YMR125W, strain sto1, hits give low values 0.995 | S. cerevisiae deletion strains, locus YMR129W, hits give low values 0.988 | S. cerevisiae deletion strains, locus YMR205C, strain PFK2, hits give low values 0.965 | S. cerevisiae deletion strains, locus YMR223W, strain ubp8, hits give low values 1.01 | S. cerevisiae deletion strains, locus YMR231W, strain pep5, hits give low values 0.982 | S. cerevisiae deletion strains, locus YMR263W, strain SAP30, hits give low values 1.01 | S. cerevisiae deletion strains, locus YMR307W, strain GAS1, hits give low values 1.02 | S. cerevisiae deletion strains, locus YNL067W, strain RPL9B, hits give low values 1 | S. cerevisiae deletion strains, locus YNL071W, strain lat1, hits give low values 0.998 | S. cerevisiae deletion strains, locus YNL128W, strain TEP1, hits give low values 1.01 | S. cerevisiae deletion strains, locus YNL153C, strain GIM3, hits give low values 1.01 | S. cerevisiae deletion strains, locus YNL183C, strain NPR1, hits give low values 0.975 | S. cerevisiae deletion strains, locus YNL209W, strain ssb2, hits give low values 0.991 | S. cerevisiae deletion strains, locus YNL233W, strain BNI4, hits give low values 1.01 | S. cerevisiae deletion strains, locus YNL248C, strain rpa49, hits give low values 0.988 | S. cerevisiae deletion strains, locus YNL250W, strain rad50, hits give low values 1.02 | S. cerevisiae deletion strains, locus YNL271C, strain bni1, hits give low values 1.02 | S. cerevisiae deletion strains, locus YNL298W, strain CLA4, hits give low values 1.03 | S. cerevisiae deletion strains, locus YNL307C, strain MCK1, hits give low values 1.02 | S. cerevisiae deletion strains, locus YNL322C, strain KRE1 (second series), hits give low values 0.976 | S. cerevisiae deletion strains, locus YNL322C, strain KRE1, hits give low values 1 | S. cerevisiae deletion strains, locus YNR049C, strain mso1, hits give low values 0.993 | S. cerevisiae deletion strains, locus YNR052C, strain pop2, hits give low values 1.02 | S. cerevisiae deletion strains, locus YOL006C, strain TOP1, hits give low values 1.05 | S. cerevisiae deletion strains, locus YOL012C, strain htz1 0.81 | S. cerevisiae deletion strains, locus YOL147C, strain pex11, hits give low values 1.02 | S. cerevisiae deletion strains, locus YOR001W, strain rrp6, hits give low values 0.977 | S. cerevisiae deletion strains, locus YOR061W, strain CKA2, hits give low values 1.01 | S. cerevisiae deletion strains, locus YOR069W, strain VPS5, hits give low values 1.01 | S. cerevisiae deletion strains, locus YOR070C, strain gyp1, hits give low values 0.994 | S. cerevisiae deletion strains, locus YOR080W, strain dia2, hits give low values 0.98 | S. cerevisiae deletion strains, locus YOR083W, strain WHI5, hits give low values 0.953 | S. cerevisiae deletion strains, locus YOR106W, strain vam3, hits give low values 0.98 | S. cerevisiae deletion strains, locus YOR136W, strain idh2, hits give low values 1.02 | S. cerevisiae deletion strains, locus YOR144C, strain elg1, hits give low values 1.01 | S. cerevisiae deletion strains, locus YOR184W, strain ser1, hits give low values 1.04 | S. cerevisiae deletion strains, locus YOR231W, strain MKK1, hits give low values 1 | S. cerevisiae deletion strains, locus YOR265W, strain rbl2, hits give low values 0.989 | S. cerevisiae deletion strains, locus YOR270C, strain vph1, hits give low values 1 | S. cerevisiae deletion strains, locus YOR290C, strain snf2, hits give low values 0.993 | S. cerevisiae deletion strains, locus YOR316C, strain cot1, hits give low values 1.02 | S. cerevisiae deletion strains, locus YPL051W, strain arl3, hits give low values 0.973 | S. cerevisiae deletion strains, locus YPL055C, strain LGE1, hits give low values 1.01 | S. cerevisiae deletion strains, locus YPL078C, strain atp4, hits give low values 0.966 | S. cerevisiae deletion strains, locus YPL106C, strain sse1, hits give low values 0.95 | S. cerevisiae deletion strains, locus YPL240C, strain hsp82, hits give low values 0.982 | S. cerevisiae deletion strains, locus YPL241C, strain CIN2, hits give low values 1.01 | S. cerevisiae deletion strains, locus YPL256C, strain CLN2, hits give low values 1.01 | S. cerevisiae deletion strains, locus YPR119W, strain clb2, hits give low values 1.01 | S. cerevisiae deletion strains, locus YPR141C, strain kar3, hits give low values 1.02 | S. cerevisiae deletion strains, locus YPR163C, strain tif3, hits give low values 1.02 | S. cerevisiae deletion strains, locus YPR167C, strain met16, hits give low values 1.02 | S. cerevisiae deletion strains, strain wtn01, hits give low values 1.01 | S. cerevisiae strains, strain wild type, hits give low values 1.01
